For part of these data: Potency and affinity values are given separately. Calls of active or inactive are those of the source.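 How the source made its calls, unless noted: active means earlier screen potentiator hit that boosts the TRPC4 ion channel at some dose, with a dose response; inactive means no potentiation, no dose response, or not a prior hit.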
Experiments:
[1] = test system: TRPC4 beta (transient receptor potential cation channel C4), mouse; assay: activators of mouse TRPC4 channel, confirmation, cell-based, Fluo4 calcium, HEK293 TRPC4beta/mu-opioid, duplicates, 10 µM (AID 2426;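 active means fluorescence ratio normalized to control raised more than 50% in primary screen plus both repeat runs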;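 further: percent rise of integrated ratio over buffer wells lacking compound which define 0%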); settings: Fluo4 calcium fluorescence, at 10 µM; hits give high values
[2] = test system: transient receptor potential cation channel C4 beta (TRPC4), mouse; assay: activators of mouse TRPC4 channel, confirmation, cell-based, second round, Fluo4, HEK293 TRPC4beta/mu-opioid, 1 µM (AID 2461;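 active means primary screen active and over 50% activation in each of two duplicate runs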;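 on activation: 0% = wells without test compound as baseline of integrated fluorescence ratio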); settings: Fluo4 calcium fluorescence, at 1 µM; hits give high values
[3] = test system: TRPC4 (transient receptor potential cation channel C4 beta), mouse; assay: positive allosteric modulators of mouse TRPC4, confirmation, cell-based, second round, Fluo-4, HEK293 TRPC4beta/mu-opioid, 1 µM (AID 2554;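 active means primary screen hit whose fluorescence ratio, in both repeats, exceeds the weak agonist control mean by 3 SD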); settings: DAMGO EC20, Fluo-4 calcium flux, at 1 µM; hits give high values
[4] = test system: TRPC4 beta (transient receptor potential cation channel C4), mouse; assay: positive allosteric modulators of mouse TRPC4, confirmation, cell-based, Fluo-4, HEK293 TRPC4beta/mu-opioid (AID 2555;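 active means primary screen hit whose calcium fluorescence ratio, in both repeats, exceeds the weak agonist control mean by 3 SD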); settings: DAMGO EC20, Fluo-4 calcium flux, at 10 µM; hits give high values
[5] = target: Short transient receptor potential channel 4 (Mus musculus) (UniProt Q9QUQ5); assay: inhibitors of mouse TRPC4 channel, confirmation, cell-based, Fluo4, HEK293 TRPC4beta/mu-opioid (AID 2636;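 active means calcium signal cut by more than 3 SD below the full-agonist control yet still positive, in both repeats and the earlier primary screen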); settings: DAMGO, Fluo4 calcium flux, at 10 µM; hits give high values
[6] = target: Short transient receptor potential channel 4 (Mus musculus) (UniProt Q9QUQ5); assay: inhibitors of mouse TRPC4 channel, confirmation, cell-based, second round, Fluo4, HEK293 TRPC4beta/mu-opioid, 1 µM (AID 2637;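 active means calcium signal ratio cut to more than 3 SD under the fully stimulated control mean yet still positive, in both repeats and the primary screen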); settings: Fluo4 calcium flux, DAMGO, at 1 µM; hits give high values
[7] = target: Short transient receptor potential channel 4 (Mus musculus) (UniProt Q9QUQ5); assay: TRPC4 positive allosteric modulators, dose response, cell-based, HEK293 TRPC4/mu-opioid, Fluo-4 calcium, EC20 DAMGO (AID 434941);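 further: calcium entry triggered by an EC20 dose of DAMGO at the co-expressed mu-opioid receptor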
[8] = target: Short transient receptor potential channel 4 (Mus musculus) (UniProt Q9QUQ5); assay: mouse TRPC4 channel inhibitors, dose response, cell-based, HEK293 TRPC4/mu-opioid, Fluo-4 calcium (AID 434942;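 active means primary screen inhibitor hit that blocks the TRPC4 channel at some tested dose, yielding a dose curve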)
[9] = target: Short transient receptor potential channel 6 (Mus musculus) (UniProt Q61143); assay: inhibition of mouse TRPC6 channel, confirmation, selectivity assay for TRPC4 inhibitor project, cell-based, HEK293, membrane potential dye, duplicate (AID 434948;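 active means active in primary screen and both duplicates, each dropping signal beyond three positive-control SD with fluorescence still positive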); settings: HEK293 TRPC6, membrane potential dye fluorescence, at 10 µM, stimulated with maximal-effect acetylcholine; hits give high values
[10] = target: Short transient receptor potential channel 6 (Mus musculus) (UniProt Q61143); assay: activation of mouse TRPC6 channel, confirmation, selectivity assay for TRPC4 activator project, cell-based, HEK293, membrane potential dye, duplicate (AID 434950;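 active means membrane potential signal rise above negative control mean plus 3 SD in both duplicates, also active in the earlier TRPC4 screen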;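 on activation: 0% = buffer only wells and 100% = acetylcholine maximal-effect wells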); settings: HEK293 TRPC6, membrane potential fluorescence, at 10 µM; hits give high values
[11] = target: Short transient receptor potential channel 6 (Mus musculus) (UniProt Q61143); assay: TRPC6 potentiation by TRPC4 potentiator hits, confirmation, selectivity assay for TRPC4 potentiator project, HEK293 cells, membrane potential dye, duplicate (AID 434952;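 active means compound raising the membrane signal above positive-control mean plus 3 SD in both repeats, and a primary screen hit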); settings: HEK293 TRPC6, membrane potential dye fluorescence, at 10 µM, maximal acetylcholine added after compound; hits give high values
[12] = target: Short transient receptor potential channel 4 (Mus musculus) (UniProt Q9QUQ5); assay: calcium flux activators in TRPC4/5HT1a cells, counter-screen for TRPC4 activator project, cell-based, second counter screen, HEK293 TRPC4/5HT1a, Fluo-4 (AID 434977;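 active means calcium signal rise above buffer-control mean plus 5 SD in both duplicates, and also a hit in the primary screen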;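 on activation: plate controls were assay buffer for no effect and maximal serotonin response for full effect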); settings: Fluo-4 calcium flux, at 10 µM; hits give high values
[13] = calcium flux inhibitors in TRPC4/5HT1a cells, confirmation, counter-screen for TRPC4 inhibitor project, cell-based, second counter screen, HEK293 TRPC4/5HT1a, Fluo-4 (AID 434978;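 active means primary screen active whose calcium signal fell more than 3 SD beyond the full-serotonin control mean in both duplicate plates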;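 further: serotonin given first at submaximal then at maximal dose after compound preincubation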); settings: Fluo-4 calcium flux, at 10 µM, serotonin added to trigger calcium flux; hits give high values
[14] = test system: TRPC4 (mouse), co-expressed with 5HT1a in HEK293; assay: calcium flux potentiators in TRPC4/5HT1a cells, confirmation, counter-screen for TRPC4 potentiator project, cell-based, second counter screen, HEK293 TRPC4/5HT1a, Fluo-4 (AID 434979;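 active means signal rise over 3 SD above mean of control wells given weak agonist, in both repeats and first screen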); settings: Fluo-4 calcium flux, at 10 µM, serotonin added at its EC20 dose; hits give high values
[15] = calcium flux activation in mu-opioid HEK293 cells, confirmation, counter-screen for TRPC4 activator project, cell-based, HEK293 mu-opioid receptor line (AID 449723;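 active means hit in primary screen, with calcium signal over 5 SD above buffer well mean in both duplicates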;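 further: counter screen cells carry the mu-opioid receptor alone and lack TRPC4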); settings: Fluo-4 calcium fluorescence, at 10 µM; hits give high values
[16] = calcium flux enhancement in mu-opioid HEK293 cells, confirmation, counter-screen for TRPC4 allosteric potentiator project, cell-based, HEK293 mu-opioid receptor line (AID 449724;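 active means calcium signal rise more than 3 SD above the low-dose agonist control mean, in both duplicate plates and the primary screen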;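 further: HEK293 cells carrying mu-opioid receptor only with no TRPC4 channel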); settings: Fluo-4 calcium flux, at 10 µM, compound added before EC20 DAMGO stimulus; hits give high values

Measured: activation

Chain of Short transient receptor potential channel 6 (Mus musculus) (Q61143 whole entry, looked up): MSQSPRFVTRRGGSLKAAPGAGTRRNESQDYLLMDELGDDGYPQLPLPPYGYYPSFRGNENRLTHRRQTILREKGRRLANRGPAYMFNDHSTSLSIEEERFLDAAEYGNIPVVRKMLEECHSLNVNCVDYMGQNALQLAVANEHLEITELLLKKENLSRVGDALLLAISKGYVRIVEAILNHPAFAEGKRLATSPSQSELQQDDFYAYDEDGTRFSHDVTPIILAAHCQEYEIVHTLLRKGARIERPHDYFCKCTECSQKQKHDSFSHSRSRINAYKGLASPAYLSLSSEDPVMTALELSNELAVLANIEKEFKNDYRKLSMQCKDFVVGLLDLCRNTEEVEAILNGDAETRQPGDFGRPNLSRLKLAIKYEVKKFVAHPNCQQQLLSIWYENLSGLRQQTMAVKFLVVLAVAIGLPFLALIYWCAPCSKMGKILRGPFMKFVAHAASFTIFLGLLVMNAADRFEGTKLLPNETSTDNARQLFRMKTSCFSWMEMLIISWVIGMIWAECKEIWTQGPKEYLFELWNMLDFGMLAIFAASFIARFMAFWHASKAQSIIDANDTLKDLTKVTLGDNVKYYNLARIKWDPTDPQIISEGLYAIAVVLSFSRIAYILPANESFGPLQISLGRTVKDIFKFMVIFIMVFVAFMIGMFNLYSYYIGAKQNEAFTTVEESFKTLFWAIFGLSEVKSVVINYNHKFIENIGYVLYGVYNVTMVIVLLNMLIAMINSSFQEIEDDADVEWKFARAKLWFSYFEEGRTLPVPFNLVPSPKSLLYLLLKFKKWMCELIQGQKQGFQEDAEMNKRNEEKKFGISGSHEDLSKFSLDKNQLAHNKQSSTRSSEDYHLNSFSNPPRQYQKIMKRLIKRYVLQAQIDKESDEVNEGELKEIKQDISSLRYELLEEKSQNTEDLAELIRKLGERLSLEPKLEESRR
Chain of Short transient receptor potential channel 4 (Mus musculus) (Q9QUQ5 whole entry, looked up): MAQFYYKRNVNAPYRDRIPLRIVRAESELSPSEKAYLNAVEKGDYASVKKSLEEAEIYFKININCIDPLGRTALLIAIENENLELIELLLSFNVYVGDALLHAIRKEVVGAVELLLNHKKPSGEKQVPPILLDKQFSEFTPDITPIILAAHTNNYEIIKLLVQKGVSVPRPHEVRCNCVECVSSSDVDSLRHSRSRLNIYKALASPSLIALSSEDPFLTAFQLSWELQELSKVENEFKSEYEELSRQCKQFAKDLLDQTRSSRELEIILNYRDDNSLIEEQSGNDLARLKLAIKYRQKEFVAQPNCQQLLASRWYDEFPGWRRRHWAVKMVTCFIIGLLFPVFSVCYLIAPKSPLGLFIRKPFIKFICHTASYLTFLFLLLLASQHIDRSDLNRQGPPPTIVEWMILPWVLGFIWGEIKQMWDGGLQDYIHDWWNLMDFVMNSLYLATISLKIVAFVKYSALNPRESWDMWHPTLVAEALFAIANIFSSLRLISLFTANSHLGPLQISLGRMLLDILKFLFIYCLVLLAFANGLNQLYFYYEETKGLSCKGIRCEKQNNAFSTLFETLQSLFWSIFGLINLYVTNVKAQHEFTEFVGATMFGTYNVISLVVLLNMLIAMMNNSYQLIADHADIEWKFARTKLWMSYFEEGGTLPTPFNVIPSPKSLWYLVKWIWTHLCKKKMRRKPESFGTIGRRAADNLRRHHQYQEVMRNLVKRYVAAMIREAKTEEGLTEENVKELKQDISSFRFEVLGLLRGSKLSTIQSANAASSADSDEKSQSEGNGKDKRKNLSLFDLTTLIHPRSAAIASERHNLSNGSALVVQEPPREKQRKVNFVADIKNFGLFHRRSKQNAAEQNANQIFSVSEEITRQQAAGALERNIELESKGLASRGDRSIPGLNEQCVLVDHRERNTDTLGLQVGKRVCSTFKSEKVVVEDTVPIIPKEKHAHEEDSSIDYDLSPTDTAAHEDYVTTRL

O=C(C1CCCN(Cc2ccccc2F)C1)N1CCc2ccccc2C1 (stereo not given)
active: [1] 96% | [2] 98% | [10] 56.5% | [12] 40.5%
inactive: [3] | [4] | [5] | [6] | [7] | [8] | [9] | [11] | [13] | [14] | [15] | [16]

NCCSc1c(-c2ccc(Cl)cc2)[nH]c2ccccc12
inactive: [2] | [3] | [4] | [5] | [6] | [7] | [8] | [9] | [10] | [11] | [13] | [14] | [16]
active: [1] 116% | [12] 8.63% | [15] 19.5%

Cn1c(-c2cccc3ccccc23)n[nH]c1=S
inactive: [3] | [4] | [5] | [6] | [7] | [8] | [9] | [10] | [11] | [13] | [14] | [15] | [16]
active: [1] 117% | [2] 97% | [12] 30.5%

O=C(CCc1ccccc1)NNC(=S)NC(=O)c1ccc(Cl)cc1
inactive: [2] | [3] | [4] | [5] | [6] | [7] | [8] | [9] | [11] | [13] | [14] | [16]
active: [1] 170% | [10] 30% | [12] 66.8% | [15] 28.6%

C=CCn1c(CCNC(=O)c2ccco2)nc2ccccc21
inactive: [3] | [4] | [5] | [6] | [7] | [8] | [9] | [10] | [11] | [13] | [14] | [15] | [16]
active: [1] 165% | [2] 70% | [12] 55%

CCCC(=O)N1CCc2cc(-c3nc(N)sc3C)ccc21
active: [1] 62%
inactive: [2] | [3] | [4] | [5] | [6] | [7] | [8] | [9] | [10] | [11] | [12] | [13] | [14] | [15] | [16]

COc1ccc(-c2cc(C(=O)NCC(c3ccccc3)N(C)C)c3ccccc3n2)cc1OC (stereo not given)
active: [1] 98%
inactive: [2] | [3] | [4] | [5] | [6] | [7] | [8] | [9] | [10] | [11] | [12] | [13] | [14] | [15] | [16]

CC(NCCC1(Cc2ccccc2Cl)CCOC(C)(C)C1)c1cccs1 (stereo not given)
active: [1] 89%
inactive: [2] | [3] | [4] | [5] | [6] | [7] | [8] | [9] | [10] | [11] | [12] | [13] | [14] | [15] | [16]

C#Cc1cccc(C(=O)NC2CCCN(C3Cc4ccccc4C3)C2)c1 (stereo not given)
inactive: [3] | [4] | [5] | [6] | [7] | [8] | [9] | [11] | [13] | [14] | [15] | [16]
active: [1] 191% | [2] 94% | [10] 59% | [12] 111%

OC(CNC1CCCc2ccccc21)COc1ccc2ccccc2c1 (stereo not given)
inactive: [2] | [3] | [4] | [5] | [6] | [7] | [8] | [9] | [11] | [13] | [14] | [15] | [16]
active: [1] 158% | [10] 55% | [12] 30.1%

O=C(NNC(=S)NC(=O)C12CC3CC(CC(C3)C1)C2)c1ccncc1
inactive: [2] | [3] | [4] | [5] | [6] | [7] | [8] | [9] | [10] | [11] | [13] | [14] | [16]
active: [1] 192% | [12] 126% | [15] 44.2%

Cc1cccc(NC(=S)NCC(c2cccnc2)N(C)C)c1C (stereo not given)
inactive: [3] | [4] | [5] | [6] | [7] | [8] | [9] | [10] | [11] | [12] | [13] | [14] | [15] | [16]
active: [1] 82% | [2] 106%

Cc1ccccc1C(=O)NNC(=S)NC(=O)c1ccccc1
active: [1] 215% | [10] 43.5% | [12] 121% | [15] 72.9%
inactive: [2] | [3] | [4] | [5] | [6] | [7] | [8] | [9] | [11] | [13] | [14] | [16]

Cc1ccc(N2CCN(c3ccc(NCc4nc5ccccc5n4C)cc3)CC2)cc1
active: [1] 79%
inactive: [2] | [3] | [4] | [5] | [6] | [7] | [8] | [9] | [10] | [11] | [12] | [13] | [14] | [15] | [16]

CN(C)C(CNC(=O)c1cnc(Cl)c(Cl)c1)c1ccccc1 (stereo not given)
inactive: [3] | [4] | [5] | [6] | [7] | [8] | [9] | [11] | [12] | [13] | [14] | [15] | [16]
active: [1] 169% | [2] 151% | [10] 30.5%
